# Results from PubChem BioAssay AID488890 (Southern Research Specialized Biocontainment Screening …, 2010).
# Screen size: about 320,000 compounds; about 1,300 (0.41%) were called active. Roughly 3% stayed inconclusive and do not appear here. No rule for the calls is given here. These entries were drawn from the full list. Results with a measured potency or affinity are listed apart.
# Test: growth inhibition of non-replicating M. tuberculosis (AID 488890);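 also: plate controls were DMSO cells for no effect and high antibiotic wells for full effect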
# Details: Mycobacterium tuberculosis non-replicating, at 25 µM, stronger effect = higher value
row,Compound,inhibition
1,CC1=N/C(=C/c2cccnc2)C(=O)O1,-16.7%
2,Cc1ccc(C2=N/C(=C\N3CCCCC3)C(=O)O2)cc1,21.3%
3,COc1ccccc1C(c1c(N)n(C)c(=O)n(C)c1=O)C(C)[N+](=O)[O-] (stereo not given),53%
4,COc1cc(C(C[N+](=O)[O-])c2c(N)n(C)c(=O)n(C)c2=O)ccc1O (stereo not given),23.3%
5,COc1ccc(CCN(C)Cc2ccncc2)cc1OC,1.96%
6,O=[N+]([O-])c1ccc(Oc2cccc3cccnc23)c([N+](=O)[O-])c1,72%
7,O=C(Nc1ncccc1O)c1ccc2c(c1)OCCO2,-9.11%
8,O=C(Nc1cccc2cccnc12)c1ccc2c(c1)OCCO2,16.4%
9,COc1ccccc1OC(=O)c1ccc(C)c(S(=O)(=O)N2CCOCC2)c1,16.8%
10,COc1ccc(OC(=O)c2ccc(OC)c(S(=O)(=O)N3CCOCC3)c2)cc1,21.9%
11,O=C(Nc1cccc2cccnc12)c1cccc([N+](=O)[O-])c1,14.7%
12,Cc1ccc(S(=O)(=O)NCc2cccnc2)cc1C,3.38%
13,Cn1c(SCc2nc3ccccc3[nH]2)nnc1-c1cnccn1,11%
14,COc1ccc(CCNC(=O)C2CCN(C(=O)c3ccc(Br)cc3)CC2)cc1OC,-3.89%
15,CCOC(=O)Cn1c(=O)oc2ccc(C)cc21,16.3%
16,CCn1cc(/C=N/NC(=O)c2ccc3c(c2)OCO3)c(C)n1,-8.38%
17,CCN(CC)C(=O)c1sc2nc(Cc3ccccc3)[nH]c(=O)c2c1C,11%
18,O=C(Nc1ccc(S(=O)(=O)Nc2ncccn2)cc1)C1=NN(c2ccccc2)C(=O)CC1,36.2%
19,O=C(N/N=C/c1ccc(N2CCOCC2)cc1)C1CC1,3.95%
20,COC1CCCN(Cc2c(C(=O)N3CCN(C4CCCCC4)CC3)nc3ccccn23)C1 (stereo not given),6.53%
21,O=C(C1=C[C@H](c2ccc(C(F)(F)F)cc2)C[C@H](OCc2ccc(CO)cc2)O1)N1CCCCCCC1,23%
22,Cc1cccc(CN2CCc3c([nH]c4ccccc34)C2C(C)(C)C)n1 (stereo not given),14.5%

row,Compound,inhibition
1,OC(CNCC1CCCO1)Cn1c2ccccc2c2ccccc21 (stereo not given),25.3%
2,OC(CNCC1CCCO1)COc1ccc(OCC(O)CNCC2CCCO2)cc1 (stereo not given),10.8%
3,Cc1ccc(O)c(CNc2nccs2)c1,-1.47%
4,O=C(CCNS(=O)(=O)c1ccc(OC(F)(F)F)cc1)N1CCN(C/C=C/c2ccccc2)CC1,47.4%
5,O=C1CNC(=S)N1CCCn1ccnc1,2.92%
6,CCOC(=O)c1ccc(NC(=O)CCc2ccc(C)o2)cc1,79.2%
7,Cc1ccc(CCC(=O)Nc2ccc(CC(=O)O)cc2)o1,9.94%
8,CC(=O)Nc1ccc(NC(=O)CCc2ccc(C)o2)cc1,16.7%
9,Cc1ccc(CCC(=O)Nc2ccc(C#N)cc2)o1,50.3%
10,O=C(N/N=C\c1ccncc1)c1ccccc1O,19.9%
11,O=C(N/N=C/c1ccc(OCc2ccccc2)cc1)c1ccco1,6.81%
12,Cc1noc(C)c1COC(=O)CCc1nc2ccccc2c(=O)[nH]1,-4.31%
13,COc1ccc(C(=O)Nc2ccc(O)c3ccccc23)cc1,75.7%
14,COc1ccc(NC(=O)Nc2c(O)ccc3ccccc23)cc1,17.9%
15,CCCNc1nc2nc3ccccn3c(=O)c2cc1C(=O)NCCN1CCOCC1,-18.1%
16,O=C(Nc1c(F)cc(F)cc1Br)c1cc(-c2ccc(O)cc2)on1,79.2%
17,COc1ccc(-c2cc(C(=O)Nc3c(F)cc(F)cc3Br)no2)cc1,79.1%
18,CN(/N=C/C=C/c1ccccc1)C1=NS(=O)(=O)c2ccccc21,-1.47%
19,O=S1(=O)N=C(N/N=C/c2ccccn2)c2ccccc21,10.2%
20,COc1ccccc1NC(=O)CC1SC(=N)N(c2ccccc2)C1=O (stereo not given),-5.17%
21,Cc1cc(S(=O)(=O)NCCC2=CCCCC2)ccc1Br,34.3%
22,O=C(NC(=S)NCC1CCCO1)c1ccc(Br)o1 (stereo not given),-17.8%

row,Compound,inhibition
1,NS(=O)(=O)c1ccc(NC(=O)Cn2nc(C(=O)O)c3ccccc3c2=O)cc1,2.92%
2,Cc1ccc2cc(/C=N/NC(=O)CN3CCOCC3)c(Cl)nc2c1,6.43%
3,COc1cc(C2N(c3ccc(Cl)cc3)C(=O)C3CCCN32)cc(OC)c1OC (stereo not given),-23.2%
4,COc1ccc(Cc2nnc(NC(=O)c3c(-c4ccccc4)noc3C)s2)cc1,4.39%
5,CCc1nnc(NC(=O)c2c(-c3ccccc3)noc2C)s1,13.3%
6,CC1(C)CC(=O)C(Sc2ccccc2C(=O)O)=C(O)C1,-8.16%
7,COc1ccc(C(=O)C[n+]2ccc3c(c2)nc(-c2ccccc2)n3C)cc1,65.3%
8,O=C(CN1CCN(c2ccc(Cl)cc2)CC1)Nc1cccc(F)c1,69%
9,COCc1cc(C)nc2sc(C(=O)N3CCCC3)c(N)c12,3.21%
10,CCC(CC)c1nnc(NC(=O)c2cc(-c3ccccc3)nc3ccccc23)s1,18.4%
11,CCC(CC)c1nnc(NC(=O)c2ccco2)s1,14.7%
12,CCCCn1c(O)c(/C=C2\C=Nc3ccccc32)c(=O)[nH]c1=O,59%
13,Cn1c(O)c(/C=C2/C=CC=N2)c(=O)[nH]c1=O,75.9%
14,CCCCn1c(O)c(C=NCCCn2ccnc2)c(=O)[nH]c1=O,5.46%
15,O=c1[nH]c(=O)n(Cc2ccccc2)c(O)c1/C=C1\C=Nc2ccccc21,66.3%
16,CCCCn1c(O)c(/C=N/NC(=O)c2ccncc2)c(=O)[nH]c1=O,53.7%
17,O=c1[nH]c(=O)n(Cc2ccccc2Cl)c(O)c1C=Nc1ccc(F)cc1,-1.58%
18,O=C(Nc1cccc(-n2cnnn2)c1)c1ccncc1,0.55%
19,Cc1[nH]c2ccc(F)cc2c1CCN(Cc1ccncc1)C(=S)Nc1cccc(F)c1,16.2%
20,COc1ccc(/C=N/NC(=O)NC23CC4CC(CC(C4)C2)C3)c(OC)c1,27.6%
21,Cc1ccc(-c2noc(=O)n2CC(=O)Nc2ccc(S(=O)(=O)NC3CC3)cc2)cc1,11.5%
22,O=C(NCCN1CCN(c2ccccc2)CC1)C1CCN(S(=O)(=O)c2cccc3nonc23)CC1,18.8%

row,Compound,inhibition
1,O=C(NC1CCCCCC1)c1ccc(CS(=O)(=O)Cc2ccc(F)cc2)o1,1.29%
2,Nc1nc(NCc2c(F)cccc2Cl)nn1-c1ccccc1,2.25%
3,CCCSc1nnc(Cn2c(=O)sc3ccccc32)n1-c1ccccc1,7.2%
4,CN(CC(=O)Nc1cccc(F)c1)C(=O)c1ccc(OCC2CCCO2)cc1 (stereo not given),-4.27%
5,Cc1ccc(S(=O)(=O)N2CCC(C(=O)OCC(=O)NCCc3ccccc3)CC2)cc1C,27.8%
6,CCOC(=O)C1CCN(S(=O)(=O)c2ccc(C)c(C)c2)CC1,-7.38%
7,O=C(NCCC(=O)N(CCc1ccccc1)Cc1ccccc1)c1ccc(Br)cc1,22.1%
8,Fc1ccc2nc(C(F)(F)F)cc(N3CCOCC3)c2c1,-5.99%
9,COc1ccccc1-c1nnc(Nc2nc3c(OC)cccc3s2)o1,19%
10,COc1ccc(-c2nnc(Nc3nc4c(OC)cccc4s3)o2)c(OC)c1,60.8%
11,COc1cccc2sc(NN)nc12,-6.89%
12,COc1cccc2sc(Nc3nc(-c4ccncc4)cs3)nc12,31.8%
13,O=C1Cc2ccccc2C(=O)N1Cc1ccccc1,-3.14%
14,Cc1cc(C)nc(NC(=O)c2ccc(Br)s2)n1,55.2%
15,COc1ccc(Cl)cc1NC(=O)CN(C)C(=O)c1ccc(-n2cncn2)cc1,0.55%
16,Nc1c(-c2ccccc2)cnn1-c1ccccc1,-6.23%
17,CCOC(=O)c1cccc(NC(=O)c2cccnc2)c1,-4.27%
18,O=C(NNC(=O)c1ccccc1O)c1ccc(-c2ccc([N+](=O)[O-])cc2)o1,-16.6%
19,CC(=O)NC(=O)c1ccc(-c2ccc(Cl)cc2)o1,57.6%
20,COC(=O)c1sccc1-c1ccc(C(=O)Nc2cccnc2)o1,-4.8%
21,O=C(Nc1cccnc1)c1ccc(-c2cc(Cl)ccc2Cl)o1,-8.82%
22,O=C(Nc1cccnc1)c1cc(-c2ccc(Cl)cc2)on1,71%

row,Compound,inhibition
1,CCN(CC(=O)Nc1c(F)cccc1F)C(=O)CNC(=O)c1ccc2ccccc2c1,18.6%
2,CN(C)S(=O)(=O)c1cccc(C(=O)NC(=S)N(CCC#N)Cc2cccnc2)c1,42.5%
3,COCC(=O)N1CCC(Oc2ccc(C(=O)N3CCCCCC3)cc2)CC1,-1.31%
4,COc1ccc(-c2sc3ccccc3c2-c2ccc(O)cc2)cc1,17.4%
5,COc1ccc(NC(=O)CN(C)S(=O)(=O)c2ccc3c(c2)CCCN3C(C)=O)cc1,-3.38%
6,Cc1onc(C(=O)N2CCC(Cc3ccccc3)CC2)c1[N+](=O)[O-],-6.71%
7,CCOC(=O)CSc1nc2c(sc(=S)n2-c2ccc(CC)cc2)c(=O)[nH]1,48.4%
8,COc1ccc(NC(=O)CNc2ccccc2N2CCCC2=O)cc1S(=O)(=O)N1CCOCC1,13.9%
9,Cn1cccc1CC(=O)N/N=C/c1cc([N+](=O)[O-])ccc1Cl,14.2%
10,COC(=O)c1ccc(-c2ccc(C(c3c(C)[nH][nH]c3=O)c3c(C)[nH][nH]c3=O)o2)cc1,36.5%
11,Cc1[nH][nH]c(=O)c1C(c1ccc(-c2cccc(C(=O)O)c2)o1)c1c(C)[nH][nH]c1=O,-6.98%
12,Cc1c(NC(=S)NC(NC(=O)C(C)(C)C)C(Cl)(Cl)Cl)c(=O)n(-c2ccccc2)n1C (stereo not given),1.72%
13,O=C1OCC(CO)(CO)N=C1NNc1ccccc1[N+](=O)[O-],4.31%
14,O=C(CN1CCOCC1)N/N=C/c1ccc(-c2cccc(Cl)c2Cl)o1,20.1%
15,CC1(CC(=O)N/N=C/c2ccc(-c3ccc(Cl)cc3)o2)OCCO1,69.5%
16,O=C(CN1CCOCC1)N/N=C/c1ccc(-c2ccc(C(=O)O)cc2)o1,2.35%
17,Cc1ccc(C(=O)N/N=C\c2ccc(-c3ccc(Cl)c(Cl)c3)o2)cn1,16.6%
18,Cc1ccc(C(=O)N/N=C/c2ccc(-c3cccc(Cl)c3)o2)cn1,-3.58%
19,CCC(=O)N/N=C/c1ccc(-c2ccc([N+](=O)[O-])cc2)o1,74.5%
20,CN(C)c1ccc(C(=O)N/N=C/C23CC[C@@H](O)CC2(O)CC[C@@H]2[C@@H]3CCC3(C)C(C4=CC(=O)OC4)CCC23O)cc1 (stereo not given in full),-3.55%
21,CCOC(=O)c1cc(C)n(-n2cnnc2)c1C,-3.13%
22,COc1ccc2c(c1)nc(SCC(=O)C(C)(C)C)n2C,7.17%
